Experimental data published in PubChem BioAssay (NCATS).
Inconclusive results are not listed. Active and inactive are the calls of the source. Unless noted, calls follow the shape of the dose curve; as a rule, active = well fitted curve in the direction sought with a large enough effect; inconclusive = small, poorly fitted or top-dose-only effect, or another doubt; inactive = no such curve, though single readings can be large; an effect the other way counts as inactive or inconclusive.

Legend:
[1] = target: Glucocorticoid receptor (Homo sapiens) (UniProt P04150); experiment: qHTS assay for small molecule agonists of glucocorticoid receptor signaling (AID 588532; active = well fitted curve in the direction sought with a large enough effect in the signal ratio, with a control signal flat; the % refers to the signal ratio;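 also: 100% = dexamethasone at 0.1 µM and 0% = DMSO only wells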); settings: HeLa MMTV-bla, beta-lactamase ratio, agonist, 18 h; stronger effect = higher value; percent of dexamethasone control, DMSO zero
In short: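 Using MMTV-bla HeLa cells in medium with 1% stripped FBS and 25 mM HEPES, compounds were titrated and incubated overnight-length (18 h). Beta-lactamase cleavage of CCF4 was quantified by dual-emission fluorescence.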

[2] = qHTS assay for small molecule antagonists of peroxisome proliferator-activated receptor delta signaling (AID 588535); settings: HEK293T PPARd-UAS-bla, beta-lactamase FRET ratio, 18 h; 460 nm channel;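 also: cells co-treated with a PPAR-delta agonist as stimulator during compound exposure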
In short: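 HEK293T PPAR-delta-UAS-bla cells, 4000/well, 2% charcoal/dextran FBS; 5 h 37 C; cpd titration; 18 h 37 C; CCF4 2 h RT; FI 460/530 nm; Hill fit → IC50, efficacy.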

[3] = target: Peroxisome proliferator-activated receptor gamma (Homo sapiens) (UniProt P37231); experiment: qHTS assay for small molecule agonists of peroxisome proliferator-activated receptor gamma signaling (AID 588536; active = well fitted curve in the direction sought with a large enough effect in the signal ratio, with a control signal flat, not every such curve was filed as active; the % refers to the signal ratio;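 also: 0% = DMSO basal wells and 100% = rosiglitazone at 2 µM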); settings: HEK293 PPARg-UAS-bla, beta-lactamase ratio, 16 h, percent of rosiglitazone response, DMSO as zero; series mostly up to 76.7 µM
In short: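 Ratiometric blue/green fluorescence (405 nm excitation; 460 and 530 nm emission) from CCF4-loaded HEK293 reporter cells serves as signal. Exposure to test compounds lasts 16 h at 37 C in medium containing 1% charcoal/dextran-treated serum.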

[4] = target: Peroxisome proliferator-activated receptor gamma (Homo sapiens) (UniProt P37231); experiment: qHTS assay for small molecule antagonists of peroxisome proliferator-activated receptor gamma signaling (AID 588537; active = well fitted inhibition curve with a large enough effect in the signal ratio, with a control signal flat, not every such curve was filed as active; the % refers to the signal ratio;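 also: reporter cells co-stimulated with 50 nM rosiglitazone agonist during compound treatment; % of control where 0% means no effect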); settings: HEK293 PPARg-UAS-bla, beta-lactamase ratio, antagonist mode; series mostly up to 76.8 µM
In short: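 Antagonist mode, beta-lactamase reporter in HEK293; charcoal/dextran FBS 1%; 3000 cells/well, 37 C 6-6.5 h; cpd titration + rosiglitazone 50 nM final, 16 h 37 C; CCF4, 2 h RT; 460/530 nm; Hill fit → IC50, efficacy.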

[5] = target: Vitamin D3 receptor (Homo sapiens) (UniProt P11473); experiment: qHTS assay for small molecule antagonists of vitamin D receptor signaling (AID 588541; calls by dose curve;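 also: receptor activated by calcitriol during compound treatment; % is scaled to controls: 0 for no effect and ±100 for the full control effect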); settings: HEK293T VDR-UAS-bla, beta-lactamase ratio, antagonist mode; series mostly up to 76.7 µM
In short: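 Antagonist-mode beta-lactamase reporter assay: HEK293T VDR-UAS-bla cells were exposed to titrated compound alongside 1-alpha,25-dihydroxyvitamin D3 at 3 nM final for 16 h. Values were normalized to the 50 nM agonist control and DMSO basal, with IC50 and efficacy from Hill equation fits.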

[6] = target: Vitamin D3 receptor (Homo sapiens) (UniProt P11473); experiment: qHTS assay for small molecule agonists of vitamin D receptor signaling (AID 588543; calls by dose curve;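 also: 0% = DMSO basal and 100% = reference agonist control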); settings: HEK293T VDR-UAS-bla, beta-lactamase ratio, 16 h; series mostly up to 76.8 µM
In short: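 VDR-UAS-bla HEK293T cells, 2000/well, 2% charcoal-stripped FBS; compound titration 16 h at 37 C; CCF4 beta-lactamase ratio read. Normalized to 50 nM 1-alpha,25-dihydroxyvitamin D3 (100%) and DMSO; Hill fit gives EC50, efficacy.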

[7] = qHTS assay for small molecule agonists of retinoid X receptor alpha signaling (AID 588544; calls by dose curve;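 as to activation: 0% = DMSO basal wells and 100% = reference agonist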); settings: HEK293T RXRa-UAS-bla, beta-lactamase reporter, 18 h; 530 nm emission
[8] = target: Retinoic acid receptor RXR-alpha (Homo sapiens) (UniProt P19793); experiment: as above; settings: HEK293T RXRa-UAS-bla, beta-lactamase reporter, 18 h; series mostly up to 76.7 µM
[9] = target: Thyroid hormone receptor beta (Homo sapiens) (UniProt P10828); experiment: qHTS assay for small molecule agonists of thyroid hormone receptor beta signaling (AID 588545; calls by dose curve;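 also: 0% = DMSO only and 100% = 10 nM T3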); settings: TR-UAS-bla GripTite HEK 293, beta-lactamase ratio, agonist mode, 18 h; series mostly up to 76.7 µM
In short: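 Efficacy and EC50 values derive from Hill fits of qHTS titration data, normalized to 10 nM T3 and DMSO-only wells. HEK 293 reporter cells were stimulated for 18 hrs at 37 C, with beta-lactamase activity measured by CCF4 fluorescence.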

[10] = qHTS assay for small molecule antagonists of retinoid X receptor alpha signaling (AID 588546; active = well fitted inhibition curve with a large enough effect in the signal ratio, with a control signal flat, not every such curve was filed as active; the % refers to the signal ratio;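 also: cells stimulated with 9-cis-retinoic acid as agonist; % is scaled to controls: 0 for no effect and ±100 for the full control effect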); settings: HEK293T RXRa-UAS-bla, beta-lactamase ratio, antagonist mode; measured here: W530 green channel, cytotoxicity proxy
In short: (§1)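 Beta-lactamase reporter inhibition, read as CCF4 fluorescence ratio (ex 405, em 460/530 nm) after 2 h at RT. HEK293T UAS-bla cells, 2500/well, were stimulated with 9-cis-RA at 500 or 100 nM final alongside test compound for 18 h at 37 C.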

[11] = target: Retinoic acid receptor RXR-alpha (Homo sapiens) (UniProt P19793); experiment: as above; settings: HEK293T RXRa-UAS-bla, beta-lactamase ratio, antagonist mode
In short: as §1

[12] = qHTS assay for small molecule activators of the p53 signaling pathway (AID 651743; active = well fitted activation curve with a large enough effect in the signal ratio, not every such curve was filed as active; the % refers to the signal ratio; also: % of control where 0% means no effect); settings: HCT-116 p53RE-bla, beta-lactamase FRET ratio, 16 h; activation: stronger effect = higher value
In short: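 Read-out is fluorescence intensity from the LiveBLAzer B/G FRET substrate, added for 2 hours at room temperature after HCT-116 p53RE-bla cells had been incubated with compounds for 16 hours at 37 C.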

[13] = qHTS assay for environmental chemicals that activate the Aryl hydrocarbon Receptor (AhR) signaling pathway (AID 651777); settings: 1A2-DRE human hepatoma cells, luciferase, 24 h; activation: stronger effect = higher value; also: nearly all actives have a fitted effect of over 15% in size; also: potency is read from the fitted curve at half-maximal effect; as to activation: % of control where 0% means no effect
In short: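 1A2-DRE human hepatoma reporter line; 1,200 cells/well; cmpd or DMSO 24 h, 37 C/5% CO2; One-Glo 30 min RT; luciferase lum.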

[14] = qHTS assay for small molecule agonists of the antioxidant response element (ARE) signaling pathway measured by Nrf2-dependant transcriptional activity (AID 720636; active = well fitted curve in the direction sought with a large enough effect in the repeat runs; an effect the other way counts as inactive or inconclusive;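 also: HepG2 cells with an ARE-driven luciferase reporter; % of control where 0% means no effect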); settings: ARE-luc HepG2, Nrf2 luciferase reporter, 16 h; series mostly up to 92.4 µM
In short: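 Cells: ARE-luc HepG2 with Nrf2-responsive luciferase. Medium contained 1% dialyzed FBS. Compound exposure lasted 16 hr at 37 C and 5% CO2, followed by ONE-Glo luciferase detection.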

[15] = qHTS assay for small molecule agonists of the antioxidant response element (ARE) signaling pathway measured by Nrf2-dependant transcriptional activity - cell viability counter screen (AID 720653; active = well fitted curve in the direction sought with a large enough effect in the repeat runs; an effect the other way counts as inactive or inconclusive; also: % is scaled to controls: 0 for no effect and ±100 for the full control effect); settings: ARE-bla HepG2 viability, CellTiter-Glo ATP luminescence, 16 h; max response: stronger effect = lower value
In short: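 Cytotoxicity counter screen: intracellular ATP quantified by CellTiter-Glo luminescence in the same ARE-bla HepG2 plates, after 16 h compound exposure and a 2 h beta-lactamase substrate step.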

[16] = qHTS assay for cell viability of HEK293 cells (AID 743288); settings: ATP luminescence (CellTiter-Glo), 18 h; max response: stronger effect = lower value; also: % is scaled to controls: 0 for no effect and ±100 for the full control effect; nearly all actives have a fitted effect of over 50% in size
In short: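 Parental HEK293 cells, 2,000 per well, preincubated at least 5 h at 37 C, then exposed to compounds in DMSO for 18 h at 37 C. Viability by CellTiter-Glo ATP luminescence after 30 min at room temperature.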

[17] = qHTS assay for cell viability of the p53RE-bla HCT-116 cell line (AID 743292); settings: p53RE-bla HCT-116 viability, ATP luminescence, 16 h; series mostly up to 95 µM; also: nearly all actives have a fitted effect of over 55% in size; also: potency is read from the fitted curve at half-maximal effect
In short: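 HCT-116 p53RE-bla cells seeded 4,000/well; 5 h at 37 C; compound (DMSO) added; 16 h at 37 C; CellTiter-Glo added, 30 min RT; luminescence read.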

[18] = target: Nuclear receptor subfamily 1 group I member 2 (Rattus norvegicus) (UniProt Q9R1A7); experiment: qHTS assay for small molecule activators of the rat pregnane X receptor (rPXR) signaling pathway (AID 651751; call rule not given here; also: 0% is about no effect); settings: rPXR reporter cells, luciferase (One-Glo), 24 h
[19] = qHTS assay for small molecule activators of the human pregnane X receptor (PXR) signaling pathway (AID 720659; call rule not given here; also: 0% is about no effect); settings: DPX-2 HepG2 CYP3A4-luciferase, 24 h; series mostly up to 92.3 µM
[20] = target: Peroxisome proliferator-activated receptor alpha (Homo sapiens) (UniProt Q07869); experiment: qHTS assay for small molecule agonists of the peroxisome proliferator-activated receptor alpha (PPARalpha) signaling pathway (AID 651778); settings: PathHunter PPARalpha complementation, chemiluminescence, 6 h; max response: stronger effect = higher value; also: potency is read from the fitted curve at half-maximal effect; as to max response: % of control where 0% means no effect
In short: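 Chemiluminescence from complemented enzyme reported PPARalpha activation in cells after 6 hr of compound treatment at 37 C. The detection reagent was incubated for 60 min at room temperature, and compounds were scored as agonists.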

Chain of Peroxisome proliferator-activated receptor gamma (Homo sapiens) (P37231 whole entry, looked up): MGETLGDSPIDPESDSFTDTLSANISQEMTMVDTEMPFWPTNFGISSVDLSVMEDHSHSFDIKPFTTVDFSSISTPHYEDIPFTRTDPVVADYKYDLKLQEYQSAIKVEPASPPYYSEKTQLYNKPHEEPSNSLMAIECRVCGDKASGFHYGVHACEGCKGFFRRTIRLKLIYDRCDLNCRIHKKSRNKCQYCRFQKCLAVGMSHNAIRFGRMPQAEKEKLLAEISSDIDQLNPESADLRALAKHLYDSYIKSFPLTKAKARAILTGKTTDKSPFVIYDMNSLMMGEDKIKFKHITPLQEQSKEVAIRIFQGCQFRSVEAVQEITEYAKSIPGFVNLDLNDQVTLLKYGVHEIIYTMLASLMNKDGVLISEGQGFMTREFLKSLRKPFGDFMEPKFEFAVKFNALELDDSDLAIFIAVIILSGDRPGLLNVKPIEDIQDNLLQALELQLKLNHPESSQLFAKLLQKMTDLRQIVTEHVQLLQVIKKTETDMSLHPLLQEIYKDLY
Chain of Thyroid hormone receptor beta (Homo sapiens) (P10828 whole entry, looked up): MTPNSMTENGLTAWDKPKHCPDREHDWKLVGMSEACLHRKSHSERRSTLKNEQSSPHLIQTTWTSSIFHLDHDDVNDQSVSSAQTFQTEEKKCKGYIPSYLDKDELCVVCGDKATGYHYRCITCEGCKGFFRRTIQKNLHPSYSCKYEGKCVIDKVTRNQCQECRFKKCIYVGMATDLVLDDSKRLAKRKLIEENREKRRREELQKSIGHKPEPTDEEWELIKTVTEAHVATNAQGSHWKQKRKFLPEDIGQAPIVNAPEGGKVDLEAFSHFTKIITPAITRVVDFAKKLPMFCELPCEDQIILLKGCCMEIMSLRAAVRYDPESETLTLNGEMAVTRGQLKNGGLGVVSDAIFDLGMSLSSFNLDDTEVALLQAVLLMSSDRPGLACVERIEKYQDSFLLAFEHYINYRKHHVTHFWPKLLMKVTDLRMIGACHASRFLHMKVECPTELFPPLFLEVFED
Chain of Peroxisome proliferator-activated receptor alpha (Homo sapiens) (Q07869 whole entry, looked up): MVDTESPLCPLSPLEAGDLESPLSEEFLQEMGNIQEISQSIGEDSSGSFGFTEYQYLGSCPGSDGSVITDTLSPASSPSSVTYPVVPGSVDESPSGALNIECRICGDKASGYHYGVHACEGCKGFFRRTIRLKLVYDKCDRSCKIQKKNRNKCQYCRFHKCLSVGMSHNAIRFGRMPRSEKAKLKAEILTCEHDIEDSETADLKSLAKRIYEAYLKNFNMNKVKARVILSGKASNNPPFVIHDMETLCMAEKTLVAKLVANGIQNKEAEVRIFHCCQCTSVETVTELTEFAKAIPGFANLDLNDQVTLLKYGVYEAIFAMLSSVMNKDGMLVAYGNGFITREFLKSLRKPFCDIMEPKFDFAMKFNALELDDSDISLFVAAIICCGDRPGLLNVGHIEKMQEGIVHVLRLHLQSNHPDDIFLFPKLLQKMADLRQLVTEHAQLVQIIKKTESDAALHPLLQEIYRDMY
Chain of Retinoic acid receptor RXR-alpha (Homo sapiens) (P19793 whole entry, looked up): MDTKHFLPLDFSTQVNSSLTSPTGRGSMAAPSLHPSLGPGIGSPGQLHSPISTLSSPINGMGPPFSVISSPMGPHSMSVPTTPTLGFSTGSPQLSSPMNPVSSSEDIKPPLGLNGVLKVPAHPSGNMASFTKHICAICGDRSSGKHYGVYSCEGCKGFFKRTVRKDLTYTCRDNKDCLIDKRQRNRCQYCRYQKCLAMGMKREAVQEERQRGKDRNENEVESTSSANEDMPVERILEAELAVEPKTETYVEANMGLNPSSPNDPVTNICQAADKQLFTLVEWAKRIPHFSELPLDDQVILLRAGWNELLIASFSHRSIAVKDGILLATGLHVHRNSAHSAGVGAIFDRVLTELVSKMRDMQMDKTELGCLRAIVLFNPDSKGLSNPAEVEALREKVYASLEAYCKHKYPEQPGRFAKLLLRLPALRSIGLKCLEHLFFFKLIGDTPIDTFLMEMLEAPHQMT
Chain of Glucocorticoid receptor (Homo sapiens) (P04150 whole entry, looked up): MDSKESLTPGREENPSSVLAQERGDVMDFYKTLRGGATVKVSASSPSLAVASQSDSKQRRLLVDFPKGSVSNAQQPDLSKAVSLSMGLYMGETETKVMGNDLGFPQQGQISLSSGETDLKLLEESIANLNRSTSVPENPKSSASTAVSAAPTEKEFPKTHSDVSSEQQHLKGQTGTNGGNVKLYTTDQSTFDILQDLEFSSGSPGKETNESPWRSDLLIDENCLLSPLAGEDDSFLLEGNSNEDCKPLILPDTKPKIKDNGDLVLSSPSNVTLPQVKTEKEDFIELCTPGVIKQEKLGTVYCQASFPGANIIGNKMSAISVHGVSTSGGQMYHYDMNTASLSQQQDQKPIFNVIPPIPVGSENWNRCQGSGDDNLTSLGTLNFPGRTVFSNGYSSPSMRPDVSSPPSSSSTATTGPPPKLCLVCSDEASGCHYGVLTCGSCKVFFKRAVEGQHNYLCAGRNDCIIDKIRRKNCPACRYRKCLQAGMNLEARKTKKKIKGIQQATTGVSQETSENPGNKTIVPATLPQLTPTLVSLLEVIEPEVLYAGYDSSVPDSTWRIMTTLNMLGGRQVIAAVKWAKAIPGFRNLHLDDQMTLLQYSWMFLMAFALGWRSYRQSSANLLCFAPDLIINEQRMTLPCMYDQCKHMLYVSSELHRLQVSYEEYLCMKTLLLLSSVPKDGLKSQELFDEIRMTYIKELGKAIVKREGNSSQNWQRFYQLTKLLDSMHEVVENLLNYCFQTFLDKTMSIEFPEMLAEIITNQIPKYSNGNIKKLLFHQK
Chain of Vitamin D3 receptor (Homo sapiens) (P11473 whole entry, looked up): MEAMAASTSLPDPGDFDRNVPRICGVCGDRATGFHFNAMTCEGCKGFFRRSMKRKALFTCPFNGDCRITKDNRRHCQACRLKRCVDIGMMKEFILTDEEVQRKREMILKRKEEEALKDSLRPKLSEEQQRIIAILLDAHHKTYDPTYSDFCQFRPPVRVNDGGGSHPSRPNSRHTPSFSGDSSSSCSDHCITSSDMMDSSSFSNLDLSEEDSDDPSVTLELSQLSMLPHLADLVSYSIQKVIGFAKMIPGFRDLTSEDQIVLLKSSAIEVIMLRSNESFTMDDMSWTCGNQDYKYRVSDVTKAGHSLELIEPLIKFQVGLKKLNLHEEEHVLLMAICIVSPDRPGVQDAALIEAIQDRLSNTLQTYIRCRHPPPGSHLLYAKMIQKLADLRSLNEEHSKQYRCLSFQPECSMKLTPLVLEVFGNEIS
Chain of Nuclear receptor subfamily 1 group I member 2 (Rattus norvegicus) (Q9R1A7 whole entry, looked up): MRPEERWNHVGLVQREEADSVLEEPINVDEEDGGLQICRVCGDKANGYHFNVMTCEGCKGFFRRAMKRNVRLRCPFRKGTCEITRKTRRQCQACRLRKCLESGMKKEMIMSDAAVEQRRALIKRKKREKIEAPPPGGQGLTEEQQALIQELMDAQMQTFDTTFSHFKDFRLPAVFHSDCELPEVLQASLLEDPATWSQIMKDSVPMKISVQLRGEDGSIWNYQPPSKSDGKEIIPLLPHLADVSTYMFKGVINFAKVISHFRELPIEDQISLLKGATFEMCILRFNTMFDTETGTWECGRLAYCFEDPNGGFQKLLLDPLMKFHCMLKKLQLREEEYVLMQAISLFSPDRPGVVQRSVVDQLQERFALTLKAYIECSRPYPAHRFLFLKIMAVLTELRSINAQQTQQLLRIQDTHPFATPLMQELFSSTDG

CN(C)CCOCCN(C)C
1.75%: max response [7]
inactive: activation [1] 11.4% | outcome [3] | Potency [4] | Potency [5] | outcome [6] | Potency [8] | Potency [9] | max response [11] -8.75% | activation [12] -2.29% | activation [13] -2.36% | Potency [14] | max response [15] -2.1% | max response [16] -5.76% | Potency [17] | max response [18] 0.876% | outcome [19]
-5.51%: max response [10]
2.82%: max response [2]

NC(=O)Cc1cccc2ccccc12
36.8%: max response [2]
-2.89%: max response [7]
0.786%: max response [10]
inactive: activation [1] -1.98% | outcome [3] | Potency [4] | Potency [8] | max response [11] -14.7% | activation [12] 1.36% | activation [13] 4.55% | max response [20] -0.179% | Potency [14] | max response [15] -4.7% | max response [16] -7.9% | Potency [17] | max response [18] -0.261% | outcome [19]

CC(C)CCCCCCCCCCCCCCC(=O)O
inactive: activation [1] -9.44% | outcome [3] | Potency [8] | Potency [9] | max response [11] -25.1% | activation [12] 1.15% | activation [13] -2.9% | Potency [14] | max response [15] 4.34% | max response [16] -0.822% | Potency [17] | max response [18] 1.88% | outcome [19]
active: Potency [20] 39.8 µM
-6.99%: max response [7]
7.35%: max response [2]
-12.3%: max response [10]

CCCCCCCC/C=C\CCCCCCCCO
8.68%: max response [2]
-18.5%: max response [7]
inactive: activation [1] -0.954% | outcome [3] | Potency [4] | Potency [5] | outcome [6] | Potency [8] | Potency [9] | max response [11] 6.68% | activation [13] 0.617% | Potency [14] | max response [15] -1.08% | max response [16] -11.8% | Potency [17] | max response [18] -0.215%
0.0391%: max response [10]

COC(OC)(C(=O)c1ccccc1)c1ccccc1
-1.48%: max response [7]
13.5%: max response [2]
inactive: activation [1] -8.93% | outcome [3] | Potency [4] | Potency [5] | outcome [6] | Potency [8] | Potency [9] | max response [11] -6.2% | activation [13] 1.33% | max response [20] -0.253% | Potency [14] | max response [15] 5.37% | max response [16] -5.41% | Potency [17] | max response [18] 3.76% | outcome [19]
-15.2%: max response [10]

COc1cc(Cl)c(OC)cc1N
inactive: activation [1] -0.0557% | outcome [3] | Potency [4] | Potency [5] | outcome [6] | Potency [8] | max response [11] -0.61% | max response [20] -0.316% | Potency [14] | max response [15] 1.98% | max response [16] -8.15% | Potency [17] | max response [18] 6.4%
1.78%: max response [10]
-3.24%: max response [7]
-0.344%: max response [2]

O=C(O)c1cc(O)c2ccccc2c1O
inactive: activation [1] -13.3% | Potency [9] | activation [12] -4.76% | max response [20] -7.87% | max response [18] 5.84%
active: Potency [13] 14.1 µM | Potency [17] 39.8 µM

CCCCCCCCCCCCCCN(C)C
-17%: max response [7]
inactive: activation [1] 12.5% | outcome [3] | Potency [5] | outcome [6] | Potency [8] | Potency [9] | max response [11] -14.8% | activation [12] 5.52% | activation [13] 1.73% | max response [20] -1.88% | Potency [14] | max response [15] -6.77% | max response [16] -20.2% | Potency [17] | max response [18] -1.42% | outcome [19]
-0.764%: max response [10]

CCCCC(CC)CN1C(=O)C2C3C=CC(C3)C2C1=O (stereo unspecified)
8.85%: max response [10]
inactive: activation [1] -12.6% | outcome [3] | Potency [4] | Potency [5] | outcome [6] | Potency [9] | max response [11] -2.63% | activation [13] -3.03% | max response [20] 7.9% | Potency [14] | max response [15] 8.11% | max response [16] -5.32%

CCCCCCCC[Si](OCC)(OCC)OCC
-6.97%: max response [10]
inactive: activation [1] -8.51% | outcome [3] | Potency [4] | outcome [6] | Potency [9] | max response [11] -6.63% | activation [12] 1.43% | activation [13] 0.203% | max response [20] 0.0712% | Potency [14] | max response [15] 5.53% | max response [16] 0.144% | Potency [17] | max response [18] 6.41% | outcome [19]
2.69%: max response [2]

CCCCCCCCCC(=O)OC
-5.35%: max response [2]
inactive: outcome [3] | Potency [4] | Potency [8] | Potency [9] | max response [11] 2.82% | activation [13] 0.259% | max response [20] 1.96% | Potency [14] | max response [15] -16.8% | max response [16] -11.5% | Potency [17] | max response [18] -1.31% | outcome [19]
-16.2%: max response [7]
-11.2%: max response [10]

CCC(O)OCCCOC (stereo unspecified)
inactive: activation [1] -7.43% | outcome [3] | Potency [4] | Potency [5] | outcome [6] | Potency [8] | Potency [9] | max response [11] 5.03% | activation [12] -2.25% | activation [13] 0.32% | max response [20] -1.52% | Potency [14] | max response [15] 4.51% | max response [16] -3.1% | Potency [17] | max response [18] 1.86% | outcome [19]
-7.67%: max response [7]
-0.797%: max response [2]
-12.7%: max response [10]
